Bioassay records deposited in PubChem BioAssay by National Center for Advancing Translational Sciences (NCATS).
TGFb inhibitor: qHTS for Inhibitors of TGF-b; HepG2 CAGA-GFP TGF-b/SMAD3 reporter, GFP fluorescence, 18 h; TGF-beta stimulated, 500 pg/mL final; Potency, µM (highest dose often 46.1 µM), usual class: inhibitors; 1.2% of 410,000 active; AID 588855, 2011; note: nearly all actives have a fitted effect of over 65% in size
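TGF-beta reporter screen: HEPG2 CAGA-GFP, 1% FBS, 500 pg/mL TGF-beta final, 18 h; per-cell GFP summed per well; curves fitted and categorized by class.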
HepG2 tox: qHTS for Inhibitors of TGF-b: Cytotox Counterscreen | HepG2 CAGA-GFP viability, ATP luminescence, 18 h | Potency, µM (top dose mostly 46.1 µM), most hits filed as cytotoxic | 0.76% of 410,000 active | AID 588856, 2011
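CellTiter-Glo luminescence gave cytotoxicity after 18 hours at 37 degrees C. The cells were HepG2 CAGA-GFP in 1% FBS DMEM, stimulated with 500 pg/mL TGF-beta after compound addition. %Activity was normalised to no-cell wells (complete cell-killing) and DMSO (no toxicity), and curves were fitted and classified.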
IL-1B inflam inh: qHTS for Inhibitors of Inflammasome Signaling: IL-1-beta AlphaLISA Primary Screen | THP-1 LPS/ATP IL-1B secretion, AlphaLISA, 16 h; active compounds read low | 4.7% of 360,000 active | activity change, % at 57.5 µM | AID 743279, 2014; in the data active = activity change below about -50%; inconclusive = mostly about -30% to -49%
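Secreted IL-1B measured by AlphaLISA bead assay after 16 h compound exposure of THP-1 cells; compounds (final up to 57.5 uM) added 1 h before LPS (250 ng/mL) and ATP (1.25 mM) stimulation; lower signal means less secretion.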
TDP1 block: qHTS Assay for Inhibitors of Tyrosyl-DNA Phosphodiesterase (TDP1) | Tyrosyl-DNA phosphodiesterase 1 (Homo sapiens), Q9NUW8 | recombinant TDP1, AlphaScreen DNA substrate cleavage | Potency, µM (titrated, usually from 130 µM), usual class: inhibitors | 0.28% of 350,000 active | AID 485290, 2010; note: nearly all actives have a fitted effect of over 40% in size
Target sequence (Q9NUW8 whole entry, looked up): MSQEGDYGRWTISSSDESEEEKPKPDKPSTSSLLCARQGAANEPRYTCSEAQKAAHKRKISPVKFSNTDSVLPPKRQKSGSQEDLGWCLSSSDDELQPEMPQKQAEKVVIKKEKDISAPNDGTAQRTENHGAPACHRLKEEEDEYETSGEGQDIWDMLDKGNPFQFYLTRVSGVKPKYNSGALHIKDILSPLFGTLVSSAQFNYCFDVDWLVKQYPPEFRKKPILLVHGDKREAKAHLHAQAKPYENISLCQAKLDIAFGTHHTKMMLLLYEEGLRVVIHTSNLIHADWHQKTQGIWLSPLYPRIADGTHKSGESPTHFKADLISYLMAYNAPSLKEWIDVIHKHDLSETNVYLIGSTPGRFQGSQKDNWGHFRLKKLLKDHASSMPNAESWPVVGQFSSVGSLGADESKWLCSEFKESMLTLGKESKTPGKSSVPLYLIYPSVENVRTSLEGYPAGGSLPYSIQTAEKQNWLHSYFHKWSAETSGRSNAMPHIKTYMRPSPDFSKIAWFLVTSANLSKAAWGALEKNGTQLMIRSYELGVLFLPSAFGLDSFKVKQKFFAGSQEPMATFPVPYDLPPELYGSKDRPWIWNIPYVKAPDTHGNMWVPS
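Here, a 5' biotin and 3' phosphotyrosine-FITC DNA oligonucleotide reports Tdp1 activity: intact substrate bridges AlphaScreen beads, while cleavage leaves a 3' phosphate and drops signal. All incubations at room temperature.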
DT40 TDP1 no CPT: qHTS for Inhibitors of human tyrosyl-DNA phosphodiesterase 1 (TDP1): qHTS in cells in absence of CPT. 15% of 420,000 active. Potency, µM (highest dose often 46.2 µM), hits mostly inhibitors. DT40 Tdp1-/- hTDP1 cells, no CPT, ATP luminescence, 48 h; note: nearly all actives have a fitted effect of over 55% in size
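Cells were dispensed at 400 per well, compounds added by pin tool, plates incubated ≥48 hr at 37 °C, then CellTiter-Glo added for 30 min at room temperature before luminescence reading. Line: DT40 Tdp1-/- complemented with hTDP1; camptothecin omitted.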
DT40 TDP1 CPT: qHTS for Inhibitors of human tyrosyl-DNA phosphodiesterase 1 (TDP1): qHTS in cells in presence of CPT; chicken DT40 Tdp1-/-;hTDP1 cells + 20 nM CPT, ATP luminescence, 48 h; Potency, µM (doses to about 46.2 µM), usual class: inhibitors; 12% of 420,000 active; AID 686979, 2013; note: nearly all actives have a fitted effect of over 55% in size
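Cell growth measured by CellTiter-Glo luminescence after a minimum 48 h, 37 C compound exposure with 20 nM CPT in Tdp1-knockout DT40 cells stably expressing hTDP1, seeded 400/well; qHTS titration format.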
Hits are given with their value; ! = not confirmed by another sample. Rows were chosen to be rich in hits. Some 19% of all compounds tested hit in one or more screens of this group. Unless noted, calls come from the whole dose curve; as a rule, active = well fitted curve in the direction sought with a large enough effect; inconclusive = small, poorly fitted or top-dose-only effect, or another doubt; inactive = no such curve, though single readings can be large; an effect the other way counts as inactive or inconclusive.

`CC(NC(=O)Oc1cccc2ccccc12)c1ccccc1` (stereo not drawn) gave TGFb inhibitor inactive, HepG2 tox inactive, IL-1B inflam inh inactive, DT40 TDP1 no CPT 26µM and DT40 TDP1 CPT inconclusive.
For C[C@]12C[C@@H](O)[C@H](O)CC1=CCC1C2CC[C@]2(C)C(=O)CCC12 (stereo partly drawn) the results were TGFb inhibitor inactive, HepG2 tox inactive, IL-1B inflam inh inactive, TDP1 block inactive, DT40 TDP1 no CPT inactive and DT40 TDP1 CPT inactive.
For Cc1ccc(Cl)cc1N1CCN(C(=O)C2CCN(S(=O)(=O)c3ccc4c(c3)oc(=O)n4C)CC2)CC1 the results were TGFb inhibitor inactive, HepG2 tox inactive, TDP1 block inactive, DT40 TDP1 no CPT 0.73µM and DT40 TDP1 CPT 1.2µM.
Screening COc1ccc(-c2coc3cc(OC(=O)N4CCOCC4)ccc3c2=O)cc1 returned TGFb inhibitor inactive, HepG2 tox inactive, IL-1B inflam inh inactive, TDP1 block inactive, DT40 TDP1 no CPT 18µM and DT40 TDP1 CPT 13µM.
Cc1ncc(CN2CCCC(C(=O)c3ccc(C(C)(C)C)cc3)C2)s1 (stereo not drawn) was read as TGFb inhibitor inactive, HepG2 tox inactive, IL-1B inflam inh inactive, TDP1 block inactive, DT40 TDP1 no CPT 11.6µM and DT40 TDP1 CPT 20.6µM.
Screening Cc1ccc(-c2nn3c(C)nnc3c3ccccc23)cc1S(=O)(=O)NCCO returned TGFb inhibitor inactive, HepG2 tox inactive, IL-1B inflam inh inactive, TDP1 block inactive, DT40 TDP1 no CPT 20.6µM! and DT40 TDP1 CPT inconclusive.
`COc1ccc(C(=O)C2CCCN(Cc3cnc(C)s3)C2)cc1OC` (stereo not drawn) gave TGFb inhibitor inactive, HepG2 tox inactive, IL-1B inflam inh inactive, DT40 TDP1 no CPT inactive and DT40 TDP1 CPT inactive.
Screening COc1ccc(-c2nc(CN3C(=O)CN=C(c4ccccc4Cl)c4cc(Cl)ccc43)c(C)o2)cc1OC returned TGFb inhibitor inactive, HepG2 tox inactive, TDP1 block inactive, DT40 TDP1 no CPT inconclusive and DT40 TDP1 CPT inconclusive.
CCOc1cc(CNCCc2ccccc2F)ccc1OC was read as TGFb inhibitor inactive, HepG2 tox inactive, IL-1B inflam inh inactive, DT40 TDP1 no CPT inconclusive and DT40 TDP1 CPT inconclusive.
Cc1cccc(CN2CC=C(c3noc(CCC(=O)Nc4ccc(C)c(F)c4)n3)CC2)c1 was read as TGFb inhibitor inconclusive, HepG2 tox inactive, TDP1 block inactive, DT40 TDP1 no CPT 13µM and DT40 TDP1 CPT 16µM.
Screening Cc1ccc2c(c1)C(c1ccccc1)=NCC(=O)N2C returned TGFb inhibitor inactive, HepG2 tox inactive, IL-1B inflam inh inactive, DT40 TDP1 no CPT inactive and DT40 TDP1 CPT inactive.
For COc1ccc(NC(=O)CCc2nc(C3=CCN(Cc4cccc(Cl)c4)CC3)no2)c(OC)c1 the results were TGFb inhibitor inconclusive, HepG2 tox inactive, TDP1 block inactive, DT40 TDP1 no CPT 18µM and DT40 TDP1 CPT 5.8µM.
COc1cc2c(c(OC)c1OC)-c1ccc(OC)c(=O)cc1[C@H](NC(C)=O)CC2 was read as TDP1 block inactive, DT40 TDP1 no CPT 0.0596µM and DT40 TDP1 CPT 0.0944µM.
Screening C/C(=N\OC(=O)NC(C)C)c1sc(-c2ccccc2)nc1C returned TGFb inhibitor inactive, HepG2 tox inactive, IL-1B inflam inh inconclusive, TDP1 block inactive, DT40 TDP1 no CPT inconclusive and DT40 TDP1 CPT inconclusive.
